# Compound activity from PubChem BioAssay.
# The list is not random: actives were taken first. Their share in the collection is about 11%.
# USP17 block: inhibitors of human USP17 deubiquitinase | A8MUK1 | purified USP17, Ub-rhodamine cleavage fluorescence, 3 h | inhibition, % at 50 µM | actives 6.5% (n = 47,000) | AID 1645855
# USP30 inh: inhibitors of human USP30 deubiquitinase. inhibition, % at 25 µM. Q70CQ3. purified USP30, Ub-rhodamine cleavage fluorescence. actives 5.3% (n = 47,000)
# USP28 block: blocks human USP28 ubiquitin-rhodamine cleavage; AID 1645857; purified USP28, Ub-rhodamine cleavage fluorescence, 30 min; inhibition, % at 25 µM; actives 3% (n = 47,000)
# Target sequence (Q96RU2 whole entry, looked up): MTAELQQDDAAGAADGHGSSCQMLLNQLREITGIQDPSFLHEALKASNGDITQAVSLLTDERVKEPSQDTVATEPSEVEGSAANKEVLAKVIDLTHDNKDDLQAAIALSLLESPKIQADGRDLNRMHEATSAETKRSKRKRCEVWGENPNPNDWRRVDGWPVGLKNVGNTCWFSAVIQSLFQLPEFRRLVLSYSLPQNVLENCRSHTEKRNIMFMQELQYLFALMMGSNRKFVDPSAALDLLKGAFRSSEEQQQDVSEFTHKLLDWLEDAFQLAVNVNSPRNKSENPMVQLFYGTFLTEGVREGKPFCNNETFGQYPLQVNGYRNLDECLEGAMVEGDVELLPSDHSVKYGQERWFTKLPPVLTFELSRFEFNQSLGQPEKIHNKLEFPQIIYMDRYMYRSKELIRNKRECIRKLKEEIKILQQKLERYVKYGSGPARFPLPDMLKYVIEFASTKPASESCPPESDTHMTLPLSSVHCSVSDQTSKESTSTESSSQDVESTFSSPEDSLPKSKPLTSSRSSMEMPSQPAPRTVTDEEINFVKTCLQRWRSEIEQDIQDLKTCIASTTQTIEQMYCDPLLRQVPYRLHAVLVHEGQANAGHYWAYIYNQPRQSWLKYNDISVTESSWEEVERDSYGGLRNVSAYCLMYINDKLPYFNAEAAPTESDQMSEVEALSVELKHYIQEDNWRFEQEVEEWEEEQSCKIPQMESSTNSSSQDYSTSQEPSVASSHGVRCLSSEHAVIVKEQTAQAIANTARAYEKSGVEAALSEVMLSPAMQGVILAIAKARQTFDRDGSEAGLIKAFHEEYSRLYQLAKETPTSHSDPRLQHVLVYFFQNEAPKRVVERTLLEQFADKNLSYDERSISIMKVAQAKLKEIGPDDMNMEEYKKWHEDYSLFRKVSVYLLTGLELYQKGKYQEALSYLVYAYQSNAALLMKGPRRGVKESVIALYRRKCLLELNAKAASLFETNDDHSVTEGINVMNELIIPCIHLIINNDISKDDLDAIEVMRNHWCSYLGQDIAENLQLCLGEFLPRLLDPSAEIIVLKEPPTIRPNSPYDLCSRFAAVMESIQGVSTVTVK
# * = called active by the depositor; i = inactive; nt = no result shown. Rule as the data show it: active = inhibition above about 30%; inactive = the rest.
SMILES,USP17 block,USP30 inh,USP28 block
CN(CCNS(=O)(=O)c1cc2c(cc1Cl)NC(=O)CO2)Cc1ccccc1,-11,-98,-15
CN(C)S(=O)(=O)N1C[C@H](OCc2cccnc2)[C@H]2OCCC[C@H]21,nt,27,17
O=C(Nc1ccc2c3c(cccc13)CC2)c1ccc(S(=O)(=O)N2CCc3ccccc3C2)cc1,-49,-174,-32
O=C(Cn1c(=O)[nH]c2ccccc2c1=O)N1CCN(c2ccccc2F)CC1,24,32*,13
CC(C)c1cc(C(=O)N2C[C@@H]3OCC(=O)N(CCc4ccccc4)[C@H]3C2)n(C)n1,-3,2,-2
CC(NC(=O)c1ccco1)c1nc(-c2ccc3c(c2)ncn3C)no1 (centres undefined),3,-112,-25
CCCNC(=O)c1ccc2c(c1)NC(=O)C1CCC(=O)N21 (centres undefined),20,2,11
c1ccc2c(c1)N=C(c1ccc3c(c1)OCO3)CCN2,41*,-60,13
COc1ccc(NC(=O)Cn2c(=O)n(CCCCC(=O)NCc3ccco3)c(=O)c3ccccc32)cc1Cl,-18,-6,-4
CCN1CCN(c2ccc(NC(=O)COc3ccccc3C)cc2)CC1,-12,-60,-16
COc1ccc(NC(=O)c2sc(Nc3ccc(F)cc3)nc2C)c(OC)c1,4,1,12
Cc1cc2c3c([nH]c2cc1S(=O)(=O)Nc1ccc2c(c1)OCO2)CC(C)(C)CC3=O,23,5,13
Cc1ccc(-c2cc(CNC(=O)c3ccccc3F)no2)cc1,8,5,17
Nc1cc(C2CCN(C(=O)CCCc3ccccc3)CC2)no1,-1,nt,nt
O=C(Nc1cccc(-c2nc3ccccc3[nH]2)c1)c1cc2ccccc2oc1=O,60*,37*,-3
COc1ccc(-c2cc(C(=O)Nc3n[nH]c4nc(C)ccc34)[nH]n2)c(OC)c1,32*,4,4
Cc1ccc(C)c(Nc2nc(CN3CCOCC3)nc3sc(C)c(C)c23)c1,1,13,6
Cc1oc2ncn3nc(C(C)Oc4cccc5ccccc45)nc3c2c1C (centres undefined),32*,-144,-9
CCOc1ccc(-c2nc(CN3C(=O)NC4(CCCC4)C3=O)cs2)cc1,12,-30,-10
Cc1cc(=O)oc2cc(OCC(=O)Nc3cc(Cl)ccc3N3CCOCC3)ccc12,42*,50*,15
CCc1cccc(C)c1NC(=O)Cn1c(C(C)NC(=O)c2ccc(C)cc2)nc2ccccc21 (centres undefined),61*,54*,40*
Cc1ccc(-c2nc(NC(=O)c3c(-c4ccccc4)noc3C)sc2C)cc1Cl,-5,-8,5
COc1ccc(NC(=O)Cc2nc(-c3cccc(Cl)c3)no2)cc1,-24,-29,-21
O=C(Cn1c(=O)c2c(ncn2C2CCCC2)n(Cc2ccccc2)c1=O)NCCc1ccc(F)cc1,-1,-58,-18
O=C(Nc1ccc(Cl)cc1F)c1cc(=O)[nH]c2ccccc12,-5,-12,-9
SMILES,USP17 block,USP30 inh,USP28 block
CCc1nc(N2CCCC2=O)sc1C(=O)NC1CCCCC1,-7,6,5
CS(=O)(=O)N(CC(=O)Nc1ccc(S(=O)(=O)N2CCCC2)cc1)c1ccc(Cl)cc1,0,0,-8
NS(=O)(=O)c1ccc(NC(=O)c2ccc3ncsc3c2)cc1,17,3,15
CC(C)CCN1C(=O)C2C(C(=O)Nc3ccc(Oc4ccccc4)cc3)C3C=CC2(O3)C1C(=O)NC1CCCCC1 (centres undefined),nt,63*,18
O=C(Nc1cc(F)ccc1F)/C(=C/c1ccco1)n1nnnc1-c1ccccc1,-40,-281,-83
COc1c(C(O)CC(C)C)ccc(Oc2c(O)cc(C)cc2C=O)c1C(=O)O (centres undefined),44*,10,24
COc1ccc(-c2cc3c(=O)n(CC(=O)Nc4ccccc4F)ccn3n2)cc1OC,70*,9,-3
Cc1cn2nc(N3CCC(C4CCCCCN4C(N)=O)CC3)sc2n1 (centres undefined),12,10,6
CCN(CC)c1ccc2nnc(CCC(=O)NCc3ccc4c(c3)OCO4)n2n1,-33,-100,-33
COc1ccc(-c2cc3c(=O)n(CC(=O)Nc4ccccc4Cl)ccn3n2)cc1,55*,6,10
Cc1cc(-c2ncc(C)[nH]2)nc(CC2CCN(c3ncccn3)CC2)n1,-10,-15,-10
COc1ccccc1NC(=O)c1ccc(Cn2nc(C)c(Cl)c2C)cc1,-6,-10,9
Cc1c(Cl)ccc2c(=O)c3c([nH]c12)CCN(CC(=O)NCc1ccc2c(c1)OCO2)C3,49*,-51,32*
CCCCC(=O)N1CCN(c2nc3ccccc3n2C)CC1,1,-13,-3
COc1cccc(O[C@@H]2C[C@@H](NC(=O)c3ncccc3C)[C@H](O)[C@H]2O)c1,0,2,-4
NC(=O)c1cccc(NC(=O)c2cccc(Oc3ccccc3)c2)c1,6,-4,15
O=C(Cc1cc(-c2ccc(F)cc2)on1)NCc1ccc(Cl)cc1,0,-4,-6
COc1ccc(CNC(=O)CCn2c(=O)c3sccc3n(Cc3ccccc3C#N)c2=O)cc1,55*,56*,16
O=c1c(Nc2cccc(F)c2)nc2ccncc2n1Cc1ccccc1,67*,24,-3
CCCN1CCC2(CC1)Cc1ccccc1CN(S(C)(=O)=O)C2,nt,-38,-21
Cc1cccc(N2CCN(C(=O)Cn3c(=O)[nH]c4ccccc4c3=O)CC2)c1C,0,13,5
Cc1ccn2c(=O)cc(COc3cccc(NC(=O)Nc4ccccc4)c3)nc2c1,-18,-67,-9
COc1ccc(C(=O)Nc2nnc(S(=O)(=O)N3c4ccccc4CC3C)s2)cc1OC (centres undefined),12,-142,-31
COc1ccc(C(=O)CSc2ccc3nnc(-c4cccc(F)c4)n3n2)cc1,-13,-31,-27
c1ccc(N(c2ccccc2)c2nc(N3CCCCCC3)nc(-n3nnc4ccccc43)n2)cc1,3,0,-7
SMILES,USP17 block,USP30 inh,USP28 block
COc1cn(-c2ccc(F)cc2)nc1C(=O)Nc1ccc(F)c(F)c1,35*,32*,4
Cc1cc(=O)oc2cc(OC(C)C(=O)NCCC3=CCCCC3)ccc12 (centres undefined),17,-10,-2
N#Cc1cc([N+](=O)[O-])ccc1N1CCN(c2ccc(O)cc2)CC1,32*,35*,24
Cc1cc(N2CCN(c3ncccn3)CC2)nc2ccc(NC(=O)/C=C/c3ccccc3Cl)cc12,51*,10,40*
CCC1CCCCN1S(=O)(=O)c1ccc(C(=O)Nc2ccc(S(N)(=O)=O)cc2)cc1 (centres undefined),60*,76*,35*
CC1CCCCN1C(=O)Cn1ncc2cccn2c1=O (centres undefined),12,29,14
Cc1ccc(Cn2nnc(C(=O)N3CCCC3)c2-n2cccc2)cc1,9,-31,13
CCN(Cc1ccccc1)S(=O)(=O)c1ccc(C(=O)Nc2ccc3c(c2)OCCO3)cc1,10,40*,60*
Cc1ccc(-c2onc(C)c2C)cc1S(=O)(=O)NCc1ccccc1,22,35*,15
CC(C)N(Cc1cc(=O)[nH]c2ccccc12)C(=O)c1ccccc1,-3,-10,-7
